In all, about 310,000 compounds went through this assay and about 14,000 (4.5%) showed an effect of 50% or more. The effect is printed as a negative number. Many of the other results were omitted from the sample, so strong results are more common in it than they were.
What follows are compounds tested against human ether-à-go-go-related gene (hERG) potassium channel (human, UniProt Q12809) (assay: primary screen, population patch clamp on CHO cells stably expressing hERG; higher = less effect of the substance).
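Note: peak tail current of the secondary pulse compared with the same well before compound.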

human ether-à-go-go-related gene (hERG) potassium channel, sequence (Q12809 whole entry, looked up): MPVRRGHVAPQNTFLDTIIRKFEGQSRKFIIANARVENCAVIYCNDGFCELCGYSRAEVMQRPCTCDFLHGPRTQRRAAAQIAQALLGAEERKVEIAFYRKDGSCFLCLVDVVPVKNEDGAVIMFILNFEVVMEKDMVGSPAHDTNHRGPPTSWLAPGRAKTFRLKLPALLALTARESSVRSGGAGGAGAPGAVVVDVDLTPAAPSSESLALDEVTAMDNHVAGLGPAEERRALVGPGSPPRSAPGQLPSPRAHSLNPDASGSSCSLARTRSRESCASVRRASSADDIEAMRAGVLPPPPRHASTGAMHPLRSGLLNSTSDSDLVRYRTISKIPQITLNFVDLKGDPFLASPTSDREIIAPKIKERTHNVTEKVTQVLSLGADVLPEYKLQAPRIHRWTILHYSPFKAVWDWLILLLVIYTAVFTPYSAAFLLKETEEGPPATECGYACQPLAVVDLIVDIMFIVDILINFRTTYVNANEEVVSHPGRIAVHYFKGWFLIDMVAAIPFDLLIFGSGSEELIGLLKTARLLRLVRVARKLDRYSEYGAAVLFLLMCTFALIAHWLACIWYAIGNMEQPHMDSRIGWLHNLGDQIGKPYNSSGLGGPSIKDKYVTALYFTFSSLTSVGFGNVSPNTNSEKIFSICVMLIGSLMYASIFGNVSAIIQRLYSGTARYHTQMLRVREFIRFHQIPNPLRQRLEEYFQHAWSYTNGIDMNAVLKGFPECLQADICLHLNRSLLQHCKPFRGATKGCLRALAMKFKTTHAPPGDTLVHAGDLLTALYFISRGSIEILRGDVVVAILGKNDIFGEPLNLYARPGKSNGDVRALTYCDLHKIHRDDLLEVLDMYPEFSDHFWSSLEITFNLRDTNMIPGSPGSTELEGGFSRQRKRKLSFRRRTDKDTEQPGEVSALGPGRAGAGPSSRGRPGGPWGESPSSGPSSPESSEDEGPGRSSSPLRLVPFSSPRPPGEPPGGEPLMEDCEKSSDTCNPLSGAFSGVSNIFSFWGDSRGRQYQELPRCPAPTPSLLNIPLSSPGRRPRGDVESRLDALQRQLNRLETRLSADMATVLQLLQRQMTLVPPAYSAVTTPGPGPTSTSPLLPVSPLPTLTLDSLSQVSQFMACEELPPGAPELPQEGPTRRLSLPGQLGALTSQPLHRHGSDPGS

Point of comparison: CSc1ccc(CN2CCN(C(=O)COc3ccc(C)cc3)CC2)cc1.O=C(O)C(=O)O, “hERG current change (%, negative = inhibition) at 10uM” value -60.4%. Against it:
- O=C(CNC(=O)c1cccs1)NCC(=O)OCc1ccc(F)cc1 — higher, -13.1%
- O=C(CN1C(=O)C(=O)N(C2CCCC2)C1=O)NCCc1ccc(Cl)cc1Cl — higher, 10.4%
- COc1ccccc1NC(=O)Cn1nc(-c2ccncc2)nc1SCC(=O)NC1CCCC1 — higher, -20.2%
- COC(=O)CC1SC(=O)NC1=Nc1ccc(OC)cc1 (stereo not shown) — higher, 1.66%
- CCC(C)NS(=O)(=O)c1ccc(OCC(=O)Nc2ccc(F)cc2F)cc1 (stereo not shown) — higher, -2.06%
- COCCCNCC#CCOc1ccc(OC)cc1.O=C(O)C(=O)O — higher, 0.922%
- O=C(NCCN1CCN(Cc2ccc([N+](=O)[O-])cc2)CC1)C(=O)Nc1ccccc1 — lower, -64.3%
- O=C(NCCc1ccccc1)C(=O)Nc1ccc([N+](=O)[O-])cc1 — higher, -2.37%
- O=C(NCCN1CCN(S(=O)(=O)c2ccc([N+](=O)[O-])cc2)CC1)C(=O)Nc1ccccc1 — higher, 13.5%
- CC(OC(=O)c1ccc2c(c1)C(=O)N(Cc1ccncc1)C2=O)C(=O)Nc1cccc(Cl)c1Cl (stereo not shown) — higher, -11.1%
- COC(=O)c1ccc(C(=O)OC)c(NC(=O)C2CC2)c1 — lower, -68.9%
- COC(=O)c1ccc(C(=O)OC)c(NC(=O)C(C)(C)C)c1 — higher, 20.7%
- COC(=O)c1ccc(C(=O)OC)c(NC(=S)N2CCN(c3ccccc3)CC2)c1 — higher, -19.1%
- COC(=O)c1ccc(C(=O)OC)c(NC(=O)CCS(=O)(=O)Cc2ccccc2)c1 — higher, -2.41%
- COC(=O)c1ccc(C(=O)OC)c(NC(=O)CS(=O)(=O)Cc2ccccc2)c1 — higher, -53.2%
- COC(=O)c1ccc(C(=O)OC)c(NC(=S)N2CCN(c3ccccc3F)CC2)c1 — higher, -52.9%
- COC(=O)c1ccc(NC(=O)CS(=O)(=O)Cc2ccccc2)cc1 — higher, 1.28%
- COC(=O)c1ccc(C(=O)OC)c(NC(=S)N2CCN(c3ccc(F)cc3)CC2)c1 — higher, -24%
- COC(=O)c1ccc(C(=O)OC)c(NC(=O)C2CCCO2)c1 (stereo not shown) — higher, 10.5%
- Fc1ccc(-c2nnc(SCc3cccnc3)o2)cc1 — higher, -3.91%
- Fc1cccc(F)c1/C=N/NC(=S)Nc1cccnc1 — higher, -14.3%
- Cl.Oc1cccc(C(O)CNCc2ccc(OCc3ccc(Cl)cc3Cl)cc2)c1 (stereo not shown) — higher, 7.89%
- C=CCN(CC=C)S(=O)(=O)c1ccc(NC(=S)NC(=O)/C=C/c2ccc(C)cc2)cc1 — higher, 6.12%
- CN(C)CCOC(=O)C12CC3(C)CC(C)(CC(C)(C3)C1)C2.Cl — higher, -7.13%
- COc1ccc(CCNC(=O)CSCC(=O)Nc2ccccc2)cc1OC — higher, 17.8%
- COc1ccc(/C=C/C(=O)OCC(=O)Nc2c(C)cccc2C)cc1 — higher, 12.5%
- CCOC(=O)c1c(-c2ccc(C)o2)csc1NC(=O)CSc1nnnn1-c1ccccc1 — higher, -3.66%
- NC(=O)C(c1ccccc1)c1ncc(C(F)(F)F)cc1Cl (stereo not shown) — higher, 4.88%
- CC(C)Oc1cccc(C(=O)C2CCCN(C(=O)c3ccoc3)C2)c1 (stereo not shown) — higher, -14.7%
- CSc1ccc(CN2CCN(C(=O)CC(C)C)CC2)cc1 — higher, 9.42%
- COc1ccc(OCC(=O)N2CCN(Cc3ccc(SC)cc3)CC2)cc1.O=C(O)C(=O)O — higher, -50.9%
- Cc1cccc(OCC(=O)N2CCN(Cc3cccnc3)CC2)c1.O=C(O)C(=O)O — higher, -3.95%
- COc1ccc(OCC(=O)N2CCN(C(C)C)CC2)cc1.O=C(O)C(=O)O — higher, 6.62%
- CSc1ccc(CN2CCN(C(=O)COc3cccc(C)c3)CC2)cc1 — higher, -50.3%
- Cc1cccc(OCC(=O)N2CCOCC2)c1 — higher, 15.5%
- O=C(COc1ccc(Cl)cc1)N1CCN(C(=O)c2cccc(F)c2)CC1 — higher, -58.5%
- COc1ccc(OCC(=O)N2CCN(C(=O)c3cccc(F)c3)CC2)cc1 — higher, -7.41%
- Cc1cccc(OCC(=O)N2CCN(S(C)(=O)=O)CC2)c1 — higher, 11.2%
- Cc1cccc(OCC(=O)N2CCN(C(=O)Cc3ccccc3)CC2)c1 — higher, -13.2%
- Cc1cccc(OCC(=O)N2CCN(C(=O)COc3ccc(Cl)cc3)CC2)c1 — lower, -72.2%
- O=C(COc1ccccc1)N1CCN(C(=O)c2cccc(F)c2)CC1 — higher, -7.92%
- O=C(CS(=O)(=O)c1ccc(F)cc1)Nc1nnc(-c2cccs2)o1 — higher, 13.3%
- O=C(COC(=O)c1cnccn1)Nc1ccc(Cl)cc1C(F)(F)F — higher, 0.684%
- CN(C)S(=O)(=O)c1ccc(C(=O)Nc2nnc(-c3ccco3)o2)cc1 — higher, 12.4%
- CCOC(=O)N1CCN(C(=O)C(NC(=O)c2ccc(CC)cc2)C(C)C)CC1 (stereo not shown) — higher, -19.5%
- COc1cc(N2C(=O)CC(=O)NC2=O)cc(OC)c1OC — higher, 17.1%
- COCCCNC(=O)CCCCCNS(=O)(=O)c1ccc(Br)cc1 — higher, -21.4%
- CC(=O)Nc1ccc(/C=C/C(=O)c2ccccc2)cc1 — higher, 9.09%
- Cc1ccccc1NC(=O)c1ccc(S(=O)(=O)C(F)F)cc1 — higher, -27.6%
- Cn1c(=O)oc2cc(S(=O)(=O)CCC(=O)NCCc3ccccc3)ccc21 — higher, 7.46%
- CN(C)S(=O)(=O)c1cccc(-c2cn3cc(Cl)ccc3n2)c1 — higher, 7.03%
- Cc1cccc(C(=O)OCC(=O)NC(=O)Cc2ccccc2)c1O — higher, 13.8%
- COc1ccccc1N1CCN(C(=O)COc2ccc(Cl)cc2)CC1 — lower, -68.5%
- COc1ccccc1OCC(=O)N1CCN(c2ccccc2OC)CC1 — higher, 1.3%
- Cc1ccc(OCC(=O)N2CCN(Cc3cccnc3)CC2)cc1.O=C(O)C(=O)O — higher, 17.7%
- COc1ccccc1N1CCN(C(=O)COc2cc(C)cc(C)c2)CC1 — higher, 10.8%
- Cc1ccc(OCC(=O)N2CCN(Cc3ccc4c(c3)OCO4)CC2)cc1.O=C(O)C(=O)O — higher, -15.7%

Reference: PMC4336329 (PLoS ONE, 2015)
